Measured potencies and affinities stand elsewhere. The source made the active and inactive calls.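 How the source made its calls: active means toxic compound whose fitted half-effect dose of signal loss is at most twice its top tested dose; inconclusive means flat fit losing 30 to 70% signal, or poor fit; inactive means the rest.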
Assay: cytotoxicity in HeLa cells, dose response, cytotoxicity control, cell-based, plate reader, dry powder (AID 651946)
Details: HeLa viability, ATP luminescence (CellTiter-Glo), 48 h; series mostly up to 26 µM; activity change, negative = cytotoxicity: at the top concentration

Compound | activity change, negative = cytotoxicity | outcome
O=S(=O)(Cc1ccccc1)c1nnc(-c2ccccc2)o1 | -6.44% (inactive) | 
CN(Cc1ccccc1)c1nnc(-c2ccccc2)o1 | -1.41% (inactive) | 
CS(=O)(=O)c1ccc(-c2nnc(SCc3ccccc3)o2)cc1 | -16.9% (inactive) | 
COc1cccc(CSc2nnc(-c3ccccc3)o2)c1 | 2.65% (inactive) | 
c1ccc(-c2nnc(SCc3ccncc3)o2)cc1 | 4.81% (inactive) | 
c1ccc(CSc2nnc(-c3cscn3)o2)cc1 | 3.73% (inactive) | 
Fc1ccc(CSc2nnc(-c3ccc(Cl)cc3)o2)cc1 | 1.58% (inactive) | 
c1ccc(CCc2nnc(-c3ccccc3)o2)cc1 | 13% [at 12 µM] (inactive) | 
COc1ccc(-c2nnc(SCc3ccc(Cl)cc3)o2)cc1 | -8.74% (inactive) | 
N#Cc1cccc(-c2nnc(SCc3ccccc3)o2)c1 | 22.6% (inactive) | 
N#Cc1ccc(CSc2nnc(-c3ccccc3)o2)cc1 | -5.77% (inactive) | 
COc1ccc(CSc2nnc(-c3ccc(Cl)cc3)o2)nc1 | -4.32% (inactive) | 
Brc1ccc(CSc2nnc(-c3ccccc3)o2)cc1 | -1.08% (inactive) | 
c1ccc(-n2cc(CSc3nnc(C4CCC4)o3)nn2)cc1 | -13.6% (inactive) | 
Clc1cccc(-c2nnc(SCc3ccccc3)o2)c1 | 5.52% (inactive) | 
Cc1cccc(CSc2nnc(-c3ccccc3)o2)c1 | -5.41% (inactive) | 
FC(F)(F)Oc1ccc(-c2nnc(SCc3ccccc3)o2)cc1 | 9.74% (inactive) | 
c1ccc(CSc2nnc(-c3ccncc3)o2)cc1 | 7.89% (inactive) | 
CS(=O)(=O)c1ccccc1CSc1nnc(-c2ccccc2)o1 | -6.14% (inactive) | 

Compound | activity change, negative = cytotoxicity | outcome
CS(=O)(=O)c1ccc(CSc2nnc(-c3ccccc3)o2)cc1 | 5.79% (inactive) | 
CCSc1nnc(-c2ccccc2)o1 | -0.855% (inactive) | 
FC(F)(F)Oc1cccc(-c2nnc(SCc3ccccc3)o2)c1 | 2.45% (inactive) | 
N#Cc1ccc(-c2nnc(SCc3ccccc3)o2)cc1 | -16.1% (inactive) | 
N#Cc1ccccc1CSc1nnc(-c2ccccc2)o1 | 2.07% (inactive) | 
CN(C)CCSc1nnc(-c2ccccc2)o1 | 1.24% (inactive) | 
FC(F)(F)CNCCSc1nnc(-c2ccccc2)o1 | -5.52% (inactive) | 
FC(F)(F)Oc1ccc(CSc2nnc(-c3ccccc3)o2)cc1 | 13.6% (inactive) | 
c1ccc(CSc2nnc(-c3ccco3)o2)cc1 | 9.18% (inactive) | 
Fc1ccc(Cn2cc(CSc3nnc(C4CCCC4)o3)nn2)cc1 | -6.02% (inactive) | 
Clc1ccc(CSc2nnc(-c3ccccc3)o2)cc1 | -9.93% (inactive) | 
c1ccc(CSc2nnc(-c3cccnc3)o2)nc1 | 16.6% (inactive) | 
Fc1ccccc1-c1nnc(SCc2ccccc2)o1 | 2.75% (inactive) | 
c1ccc(CSc2nnc(-c3cnco3)o2)cc1 | 6.24% (inactive) | 
COc1cccc(-c2nnc(SCc3ccccc3)o2)c1 | -3.27% (inactive) | 
Fc1ccc(CSc2nnc(-c3ccccc3)o2)cc1 |  | inactive
Brc1cccc(-c2nnc(SCc3ccccn3)o2)c1 | -15.3% (inactive) | 
FC(F)(F)Oc1cccc(CSc2nnc(-c3ccccc3)o2)c1 | 2.07% (inactive) | 

From PubChem BioAssay AID651946 (Broad Institute, 2012)
